This is an account of results in paper PMC5540273 (PLoS ONE, 2017).
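Further: KINOMEscan kinase panel screen.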

For this experiment, the system named is PHKG2. Conditions: concentration: 1 μM, replicates: in singlicate; n = 1.
As for `FC(F)(F)c1ccc(/C=C/c2cncnc2Nc2ccc3[nH]c(Cc4ccccc4)nc3c2)cc1` [GW709199], the “%Inh” value turned out to be 0%.

For the molecule `COc1ccc(Nc2nccc(NCCNC(=O)c3cc4ccccc4s3)n2)cc1` [GSK1379896], the “%Inh” value was found to be 2%.

`Cl.Cl.NCC(NCc1ccc(-c2ccnc3[nH]ccc23)s1)c1ccccc1` (centres unmarked) [GSK1321565]: the “%Inh” value turned out to be 13%.

In the case of `O=C(Nc1cccc(-c2nn3ncccc3c2-c2ccnc(Nc3ccccc3)n2)c1)c1c(F)cccc1F` [GSK198271], the “%Inh” value came out at 0%.

Turning to `Cn1cc(-c2ccc3c(c2)CCN3C(=O)Cc2cccc(F)c2)c2c(N)ncnc21` [GSK2603358], the “%Inh” value is given as 0%.

On to `Nc1ncc(-c2cccnc2)c2scc(-c3ccc4c(c3)CCN4C(=O)Cc3ccccc3)c12` [GSK683281], for which the “%Inh” value is 0%.

Regarding `COC(=O)Nc1nc2cc(Oc3ccc(NC(=O)Nc4cc(C(F)(F)F)ccc4F)cn3)ccc2[nH]1.Cl.Cl` [GW681170], the “%Inh” value turned out to be 0%.

`CCn1c(-c2nonc2N)nc2c(C#CC(C)(C)O)nc(OC[C@H](N)c3ccccc3)cc21` [GSK943949]: the “%Inh” value worked out at 5%.

On to `COc1ccc(Nc2nccc(N3CCC(NC(=O)Nc4cccc(OC)c4)C3)n2)cc1` (centres unmarked) [GSK1379742], for which the “%Inh” value turned out to be 0%.

For the molecule `O=C(Nc1cccc(Oc2ccc3nc(NC(=O)C4CC4)cn3n2)c1)c1ccccc1C(F)(F)F`, the “%Inh” value is reported as 6%.

Consider `Fc1ccc(-c2ncn(C3CCNCC3)c2-c2ccnc(Oc3ccc(-c4ccccc4)cc3)n2)cc1` [SB-245391], for which the “%Inh” value is given as 0%.

Consider `CC(=O)Nc1nc2cnc(Nc3cc(NC(=O)c4cccc(C5(C#N)CC5)c4Cl)ccc3C)nc2s1`, for which the “%Inh” value worked out at 17%.

As for `Clc1ccc(-c2nn3ncccc3c2-c2ccnc(Nc3ccc4c(c3)OCCO4)n2)cc1` [GW829116], the “%Inh” value is recorded as 0%.

For the molecule `O=C(Nc1ccccc1F)NC1CCN(c2ccnc(Nc3ccc(F)cc3)n2)CC1` [GSK1379800], the “%Inh” value turned out to be 0%.

For `c1ccc(-c2cnc3nccnn23)cc1` [AH20685], the “%Inh” value was 0%.

With `COc1cc2c(cc1OCCN1CCNCC1)ncc1c3ccc(C#N)cc3[nH]c21`, the “%Inh” value is listed as 99.3%.

With `COc1cccc(C2=C(Nc3ccc(Cl)c(C(=O)O)c3)C(=O)NC2=O)c1` [SB-390769], the “%Inh” value was determined as 0%.

On to `O=C(O)C(F)(F)F.O=C(O)C(F)(F)F.O=c1[nH]ccc2nc(N[C@@H]3CCCNC3)nc(Nc3ccc(S(=O)(=O)N4CCOCC4)cc3)c12` [GSK2177277], for which the “%Inh” value is given as 94.7%.

As for `COc1cccc(NC(=O)NC2CCN(c3ccnc(Nc4cc(OC)c(OC)c(OC)c4)n3)C2)c1` (centres unmarked) [GSK1379763], the “%Inh” value was found to be 0%.

In the case of `O=c1[nH]cc(-c2ccc(N3CCOCC3)cc2)c2sc(-c3cn[nH]c3)cc12` [GSK2276055], the “%Inh” value is 6%.

Turning to `Nc1ncc(-c2ccc3nccc(-c4ccncc4)c3c2)cc1S(=O)(=O)N1CCOCC1` [GSK1627798], the “%Inh” value is given as 0%.

For `Cl.c1ccc(-c2ccc3c(Nc4ccc5[nH]ncc5c4)ccnc3c2)nc1` [GW440137], the “%Inh” value is recorded as 0%.

On to `Cc1ccc(C)c(NC(=O)NC2CCN(c3ccnc(Nc4ccc(F)cc4)n3)C2)c1` (centres unmarked) [GSK1379720], for which the “%Inh” value is listed as 0%.

On to `Cl.Cl.NCC(NC(=O)c1cc(-c2ccccc2)c(-c2ccnc3[nH]ccc23)s1)c1ccccc1` (centres unmarked) [GSK1321561], for which the “%Inh” value turned out to be 0%.

Regarding `Cc1occc1-c1ncc(OC[C@@H](N)Cc2c[nH]c3ccccc23)cc1-c1ccc2[nH]nc(C)c2c1.O=C(O)C(F)(F)F` [GSK682037], the “%Inh” value is reported as 0%.

In the case of `CN(c1ccc(NC(=O)Nc2cc(C(F)(F)F)ccc2F)cc1)c1ccnc(Nc2ccc(S(N)(=O)=O)cc2)n1` [GW809893], the “%Inh” value worked out at 0%.

As to `CC(C)c1nc(-c2cccc(NS(=O)(=O)c3c(F)cccc3F)c2F)c(-c2ccnc(Nc3ccc(N4CCOCC4)nc3)n2)s1` [GSK2008607], the “%Inh” value worked out at 0%.

On to `Cc1cccc(Nc2nc(N[C@H]3CCNC3)ncc2C(N)=O)c1.Cl` [GSK2197149], for which the “%Inh” value is recorded as 68%.

Consider `COc1cccc(C(=O)Nc2cccc(Oc3ccc4nc(NC(=O)C5CC5)cn4n3)c2)c1`, for which the “%Inh” value was 0%.

`Cl.c1ccc(-c2ccc3c(Nc4ccc5[nH]ccc5c4)ccnc3c2)nc1` [GW440138]: the “%Inh” value is given as 0%.

Turning to `CC(=O)N1CCN(c2ccc(Nc3nccc(-c4sc(C(C)C)nc4-c4cccc(NS(=O)(=O)c5cccc(Cl)c5)c4)n3)cn2)CC1` [GSK1660437], the “%Inh” value came out at 0%.

With `CCn1c(-c2nonc2N)nc2c(C#CC(C)(C)O)ncc(OCCCCN)c21.O=C(O)C(F)(F)F.O=C(O)C(F)(F)F` [GSK507274], the “%Inh” value was found to be 0%.
